Records with an inconclusive call do not appear. Active and inactive are the calls of the source. The calls were made as follows, unless noted: active = hit-call score of the fitted dose curve at least 0.9, where 1 is the maximum; inactive = score below 0.9.
Tests used:
[1] = biological target: Hepatocyte nuclear factor 4-alpha (Homo sapiens) (UniProt P41235); assay: ATG_HNF4a_TRANS: Attagene TRANS-FACTORIAL HepG2 Assay for human Hepatocyte Nuclear Factor 4 alpha (HNF4a) (AID 2282982; active = hit-call score of the fitted dose curve at least 0.9, where 1 is the maximum); conditions: HepG2 HNF4a transactivation reporter, mRNA readout
Summary of the method: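 HepG2 cells transiently transfected with HNF4a-Gal4 chimera and GAL4-UAS reporter units, dosed for 24 h. Reporter mRNA measured by RT-PCR, fluorescent primer extension and capillary electrophoresis; gain-of-signal fitted relative to DMSO.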

[2] = ATG_M_06_TRANS: Attagene TRANS-FACTORIAL HepG2 Assay for M06 Transcription Factor (Internal Marker) (AID 2282983; active = hit-call score of the fitted dose curve at least 0.9, where 1 is the maximum;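 as to AC50: potency for rise in reporter mRNA above DMSO baseline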); conditions: HepG2 Attagene TRANS M06 internal marker reporter
Summary of the method: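 HepG2 cells transiently transfected with multiplexed GAL4-UAS reporter transcription units; after 24 h compound exposure, reporter mRNA measured by RT-PCR, FAM-labelled primer extension, HpaI digestion and capillary electrophoresis. Gain-of-signal fitted versus DMSO baseline; background control readout.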

[3] = ATG_M_32_TRANS: Attagene TRANS-FACTORIAL HepG2 Assay for M32 Transcription Factor (Internal Marker) (AID 2282984; active = hit-call score of the fitted dose curve at least 0.9, where 1 is the maximum); conditions: HepG2 Attagene TRANS M32 internal marker reporter
Summary of the method: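 HepG2 cells transiently transfected with GAL4-UAS reporter units, dosed for 24 hours. Reporter mRNA quantified by RT-PCR, 6-FAM labelling, HpaI digestion and capillary electrophoresis; internal-marker signal fitted upward relative to DMSO.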

[4] = biological target: Nuclear respiratory factor 1 (Homo sapiens) (UniProt Q16656); assay: ATG_NRF1_CIS: Attagene CIS-FACTORIAL HepG2 Assay for human Nuclear Respiratory Factor 1 (NRF1) Orphan Gene (AID 2282987); conditions: HepG2 NRF1 cis-element reporter, Attagene multiplex; actives raise or lower the signal
Summary of the method: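 Cells (HepG2, transient MRTU transfection) are exposed to compound for 24 h, then RNA isolated and reporter mRNA amplified and fluorescently labelled. Fragments are separated by capillary electrophoresis; signal change is fitted bidirectionally relative to DMSO.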

[5] = ATG_NFI_CIS: Attagene CIS-FACTORIAL HepG2 Assay for human Nuclear Factor I (NFI) (AID 2282989); conditions: HepG2 cis-regulatory reporter, NFI response element transcription; actives raise or lower the signal
Summary of the method: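 Multiplexed cis-reporter system in human HepG2 cells reports native TF activity as reporter mRNA induction 24 h post-dose. Fragments labelled with 6-FAM, HpaI-digested and resolved by capillary electrophoresis; activity fitted both directions versus DMSO.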

[6] = biological target: Myc proto-oncogene protein (Homo sapiens) (UniProt P01106); assay: ATG_Myc_CIS: Attagene CIS-FACTORIAL HepG2 Assay for human Myelocytomatosis (Myc) Proto-Oncogene Transcription Factor (AID 2282990); conditions: HepG2, Attagene cis-reporter transcription factor activity; actives raise or lower the signal
Summary of the method: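 Fluorescence intensity of reporter-specific cDNA fragments, separated by capillary electrophoresis, gives the signal. Transfected HepG2 cells carrying cis-promoter reporter constructs are incubated with compound for 24 h; DMSO serves as baseline.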

[7] = ATG_NRF2_ARE_CIS: Attagene CIS-FACTORIAL HepG2 Assay for human Nuclear Factor Erythroid 2 Related Factor 2 (NFR2) response to Antioxidant Response Elements (ARE) (AID 2282992); conditions: HepG2 Attagene ARE/NRF2 reporter, transcription factor activity; actives raise or lower the signal;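 as to AC50: reporter mRNA level measured by RT-PCR and capillary electrophoresis fluorescence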
Summary of the method: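 Cis-factorial assay: transfected HepG2 reporter library, 24 h dosing, mRNA readout via RT-PCR/CE; DMSO-referenced bidirectional analysis.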

[8] = ATG_Oct_MLP_CIS: Attagene CIS-FACTORIAL HepG2 Assay for human Octamer-Binding Transcription Factor (Oct) (AID 2282993); conditions: HepG2 Attagene cis-factorial Oct reporter, mRNA; actives raise or lower the signal
Summary of the method: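 After 24 h compound exposure, transfected HepG2 cells were lysed for total RNA; reporter-specific cDNA was PCR-amplified, fluorescently labelled and sized by capillary electrophoresis. Bidirectional curve fitting used DMSO as baseline.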

[9] = biological target: Cellular tumor antigen p53 (Homo sapiens) (UniProt P04637); assay: ATG_p53_CIS: Attagene CIS-FACTORIAL HepG2 Assay for human p53 Transcription Factor (AID 2282994); conditions: HepG2 p53 cis-element reporter, Attagene mRNA; actives raise or lower the signal
Summary of the method: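 Using HepG2 hepatoma cells carrying cis-acting multiplexed reporters, mRNA induction is detected after a 24 h exposure. Gain- and loss-of-signal responses are fitted relative to DMSO-treated cells.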

[10] = BSK_3C_TissueFactor: BioMAP Diversity Plus: 3C Assay for Tissue Factor Biomarker Activity (AID 2282997); conditions: BioMAP 3C HUVEC, tissue factor biomarker readout; actives raise or lower the signal
Summary of the method: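 Primary human umbilical vein endothelial cells in the 3C system were exposed to test chemical for 24 h, then Tissue Factor measured by ELISA. Activity was fitted bidirectionally against DMSO as negative control and baseline.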

[11] = BSK_3C_uPAR: BioMAP Diversity Plus: 3C Assay for Urokinase-type plasminogen activator receptor (uPAR) Biomarker Activity (AID 2282998); conditions: BioMAP 3C HUVEC, uPAR biomarker ELISA; actives raise or lower the signal
Summary of the method: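 Values derive from bidirectional curve fitting relative to DMSO, which served as baseline of activity. uPAR was measured by ELISA in human umbilical vein endothelial primary cultures 24 h after compound addition.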

[12] = BSK_3C_VCAM1: BioMAP Diversity Plus: 3C Assay for Vascular cell adhesion molecule 1 (VCAM1) Biomarker Activity (AID 2282999); conditions: BioMAP 3C HUVEC, VCAM1 ELISA, cytokine-stimulated; actives raise or lower the signal
Summary of the method: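 Human umbilical vein endothelial cells (3C system), biomarker read by ELISA 24 h after dosing; bidirectional fit against DMSO baseline. Cytotoxicity tracked by SRB total-protein staining in parallel cultures at biomarker time.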

[13] = BSK_4H_Eotaxin3: BioMAP Diversity Plus: 4H Assay for Eotaxin 3 Biomarker Activity (AID 2283000); conditions: primary human endothelial cells (HUVEC); actives raise or lower the signal
Summary of the method: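 HUVEC, 24 h post-dose, ELISA for Eotaxin-3/CCL26. Gain or loss of signal fitted bidirectionally vs DMSO baseline.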

[14] = biological target: human Peroxisome Proliferator-activated Receptor alpha (PPARa), PPARA (gene 5465) (UniProt Q07869); assay: ATG_PPARa_TRANS: Attagene TRANS-FACTORIAL HepG2 Assay for human Peroxisome Proliferator-activated Receptor alpha (PPARa) (AID 2283001; active = hit-call score of the fitted dose curve at least 0.9, where 1 is the maximum;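 as to AC50: potency for gain of reporter signal over DMSO so agonist or activator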)
Summary of the method: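 HepG2 cells transiently transfected with multiplexed GAL4-UAS reporters driven by exogenous chimeric NR-Gal4 proteins; reporter mRNA measured after 24 h dosing. Read-out by RT-PCR, 6-FAM labelling, HpaI digestion and capillary electrophoresis; gain of signal versus DMSO.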

[15] = biological target: human Peroxisome Proliferator-activated Receptor delta (PPARd), PPARD (gene 5467) (UniProt Q03181); assay: ATG_PPARd_TRANS: Attagene TRANS-FACTORIAL HepG2 Assay for human Peroxisome Proliferator-activated Receptor delta (PPARd) (AID 2283002; active = hit-call score of the fitted dose curve at least 0.9, where 1 is the maximum)
Summary of the method: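 Fluorescence from capillary electrophoresis of labelled RT-PCR reporter fragments gives the signal; DMSO sets baseline. Cells: HepG2 transiently carrying GAL4-UAS reporter units plus chimeric nuclear receptor-Gal4 proteins, exposed to chemicals for 24 h.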

[16] = biological target: Transcriptional activator Myb (Homo sapiens) (UniProt P10242); assay: ATG_Myb_CIS: Attagene CIS-FACTORIAL HepG2 Assay for human Myeloblastosis (Myb) Proto-Oncogene Transcription Factor (AID 2282986); conditions: HepG2 Attagene CIS-FACTORIAL Myb reporter transcription; actives raise or lower the signal
Summary of the method: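 Transiently transfected HepG2 cells, treated 24 h. Reporter mRNA quantified by RT-PCR/capillary electrophoresis; bidirectional fit relative to DMSO.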

[17] = ATG_NF_kB_CIS: Attagene CIS-FACTORIAL HepG2 Assay for human Nuclear Factor Kappa B (NF-kB) (AID 2282991); conditions: HepG2 Attagene cis-factorial NF-kB reporter mRNA; actives raise or lower the signal
Summary of the method: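 Measures mRNA induction of an NF-kB-responsive cis-element reporter in HepG2 cells transfected with multiple reporter units, sampled 24 h post-dosing; quantified by fluorescence after RT-PCR and capillary electrophoresis, fitted for activation or inhibition against DMSO.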

[18] = biological target: Nuclear receptor subfamily 4 group A member 2 (Homo sapiens) (UniProt P43354); assay: ATG_NURR1_TRANS: Attagene TRANS-FACTORIAL HepG2 Assay for human Nuclear Receptor Related Protein 1 (NURR1) (AID 2282985; active = hit-call score of the fitted dose curve at least 0.9, where 1 is the maximum); conditions: HepG2 Attagene TRANS reporter, mRNA readout
Summary of the method: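 HepG2 cells transiently transfected with NURR1-Gal4 chimera and GAL4-UAS reporter units; after 24 hr compound exposure, reporter mRNA quantified by RT-PCR and capillary electrophoresis; gain of signal fitted against DMSO.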

Measured: AC50

Chain of Cellular tumor antigen p53 (Homo sapiens) (P04637 whole entry, looked up): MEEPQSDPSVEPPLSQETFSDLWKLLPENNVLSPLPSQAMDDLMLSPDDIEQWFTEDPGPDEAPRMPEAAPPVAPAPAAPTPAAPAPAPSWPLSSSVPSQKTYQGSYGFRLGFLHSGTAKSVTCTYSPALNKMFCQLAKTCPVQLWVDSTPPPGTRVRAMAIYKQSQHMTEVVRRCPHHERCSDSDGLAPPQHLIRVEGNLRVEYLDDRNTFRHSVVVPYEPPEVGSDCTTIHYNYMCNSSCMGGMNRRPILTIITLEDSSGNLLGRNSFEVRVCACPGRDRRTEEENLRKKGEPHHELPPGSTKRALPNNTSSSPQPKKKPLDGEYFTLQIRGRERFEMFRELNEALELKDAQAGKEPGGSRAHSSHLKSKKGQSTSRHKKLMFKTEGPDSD
Chain of human Peroxisome Proliferator-activated Receptor delta (PPARd), PPARD (gene 5467) (Q03181 whole entry, looked up, the tested form may be a part): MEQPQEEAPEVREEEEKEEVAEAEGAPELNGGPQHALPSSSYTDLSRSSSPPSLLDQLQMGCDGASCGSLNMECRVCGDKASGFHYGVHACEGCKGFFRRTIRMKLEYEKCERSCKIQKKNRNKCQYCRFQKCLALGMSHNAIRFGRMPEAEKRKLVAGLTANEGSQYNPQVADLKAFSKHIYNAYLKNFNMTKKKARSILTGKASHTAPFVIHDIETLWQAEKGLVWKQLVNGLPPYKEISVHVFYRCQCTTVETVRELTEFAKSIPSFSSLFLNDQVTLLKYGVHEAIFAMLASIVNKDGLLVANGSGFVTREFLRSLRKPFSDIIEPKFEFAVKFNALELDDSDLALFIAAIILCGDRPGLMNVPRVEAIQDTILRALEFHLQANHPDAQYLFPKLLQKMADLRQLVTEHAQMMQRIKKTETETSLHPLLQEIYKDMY
Chain of Myc proto-oncogene protein (Homo sapiens) (P01106 whole entry, looked up, the tested form may be a part): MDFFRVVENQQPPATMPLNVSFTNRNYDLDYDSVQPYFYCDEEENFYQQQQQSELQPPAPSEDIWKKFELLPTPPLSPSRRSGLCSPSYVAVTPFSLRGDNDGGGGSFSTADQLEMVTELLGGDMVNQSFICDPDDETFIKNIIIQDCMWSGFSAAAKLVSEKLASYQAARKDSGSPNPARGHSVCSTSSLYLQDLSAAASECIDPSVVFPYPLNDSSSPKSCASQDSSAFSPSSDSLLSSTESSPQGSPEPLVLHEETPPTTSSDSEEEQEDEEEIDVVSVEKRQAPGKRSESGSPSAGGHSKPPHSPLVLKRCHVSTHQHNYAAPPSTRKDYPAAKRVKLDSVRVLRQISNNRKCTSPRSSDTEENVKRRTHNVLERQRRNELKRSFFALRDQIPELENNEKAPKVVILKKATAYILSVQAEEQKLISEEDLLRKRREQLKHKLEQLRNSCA
Chain of Transcriptional activator Myb (Homo sapiens) (P10242 whole entry, looked up): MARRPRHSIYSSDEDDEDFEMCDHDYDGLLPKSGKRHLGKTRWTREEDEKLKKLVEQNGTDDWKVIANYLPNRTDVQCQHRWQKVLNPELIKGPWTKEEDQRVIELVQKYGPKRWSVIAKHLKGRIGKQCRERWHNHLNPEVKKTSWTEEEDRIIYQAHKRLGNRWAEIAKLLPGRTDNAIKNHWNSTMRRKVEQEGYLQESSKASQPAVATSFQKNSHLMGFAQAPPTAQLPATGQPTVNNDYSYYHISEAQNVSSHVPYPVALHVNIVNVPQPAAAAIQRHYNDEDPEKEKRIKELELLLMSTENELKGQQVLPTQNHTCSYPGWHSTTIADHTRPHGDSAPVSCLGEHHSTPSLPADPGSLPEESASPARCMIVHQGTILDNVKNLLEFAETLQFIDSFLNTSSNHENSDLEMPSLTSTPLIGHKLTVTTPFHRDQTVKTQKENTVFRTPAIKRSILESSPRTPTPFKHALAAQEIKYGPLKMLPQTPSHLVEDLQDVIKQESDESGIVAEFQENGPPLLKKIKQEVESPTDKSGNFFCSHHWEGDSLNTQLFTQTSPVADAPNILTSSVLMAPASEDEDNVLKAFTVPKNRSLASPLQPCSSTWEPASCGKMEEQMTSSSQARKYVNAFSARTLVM
Chain of Nuclear respiratory factor 1 (Homo sapiens) (Q16656 whole entry, looked up, the tested form may be a part): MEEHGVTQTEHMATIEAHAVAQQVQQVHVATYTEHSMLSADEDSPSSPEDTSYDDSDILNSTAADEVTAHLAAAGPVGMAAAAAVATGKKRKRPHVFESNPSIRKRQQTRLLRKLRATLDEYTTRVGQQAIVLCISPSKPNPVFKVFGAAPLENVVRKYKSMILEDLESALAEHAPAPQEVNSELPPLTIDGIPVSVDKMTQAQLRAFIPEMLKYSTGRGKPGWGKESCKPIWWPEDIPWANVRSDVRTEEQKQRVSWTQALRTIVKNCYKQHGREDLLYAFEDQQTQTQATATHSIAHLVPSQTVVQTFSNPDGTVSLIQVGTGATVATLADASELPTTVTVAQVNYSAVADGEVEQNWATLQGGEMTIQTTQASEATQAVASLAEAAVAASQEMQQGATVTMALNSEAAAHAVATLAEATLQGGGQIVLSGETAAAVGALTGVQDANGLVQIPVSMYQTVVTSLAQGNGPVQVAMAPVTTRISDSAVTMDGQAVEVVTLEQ
Chain of human Peroxisome Proliferator-activated Receptor alpha (PPARa), PPARA (gene 5465) (Q07869 whole entry, looked up, the tested form may be a part): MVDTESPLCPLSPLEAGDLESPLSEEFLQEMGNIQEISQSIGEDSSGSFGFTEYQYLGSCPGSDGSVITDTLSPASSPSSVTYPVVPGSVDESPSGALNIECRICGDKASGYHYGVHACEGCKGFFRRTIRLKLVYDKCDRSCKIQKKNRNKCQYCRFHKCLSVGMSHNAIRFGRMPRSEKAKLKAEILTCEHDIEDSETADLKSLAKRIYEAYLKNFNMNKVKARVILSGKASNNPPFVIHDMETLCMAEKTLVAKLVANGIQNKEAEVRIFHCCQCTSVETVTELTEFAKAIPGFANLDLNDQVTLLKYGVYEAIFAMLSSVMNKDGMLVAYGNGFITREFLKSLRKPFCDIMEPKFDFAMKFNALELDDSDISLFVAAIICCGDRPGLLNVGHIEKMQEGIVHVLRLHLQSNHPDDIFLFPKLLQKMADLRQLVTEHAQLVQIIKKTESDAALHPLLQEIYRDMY
Chain of Nuclear receptor subfamily 4 group A member 2 (Homo sapiens) (P43354 whole entry, looked up, the tested form may be a part): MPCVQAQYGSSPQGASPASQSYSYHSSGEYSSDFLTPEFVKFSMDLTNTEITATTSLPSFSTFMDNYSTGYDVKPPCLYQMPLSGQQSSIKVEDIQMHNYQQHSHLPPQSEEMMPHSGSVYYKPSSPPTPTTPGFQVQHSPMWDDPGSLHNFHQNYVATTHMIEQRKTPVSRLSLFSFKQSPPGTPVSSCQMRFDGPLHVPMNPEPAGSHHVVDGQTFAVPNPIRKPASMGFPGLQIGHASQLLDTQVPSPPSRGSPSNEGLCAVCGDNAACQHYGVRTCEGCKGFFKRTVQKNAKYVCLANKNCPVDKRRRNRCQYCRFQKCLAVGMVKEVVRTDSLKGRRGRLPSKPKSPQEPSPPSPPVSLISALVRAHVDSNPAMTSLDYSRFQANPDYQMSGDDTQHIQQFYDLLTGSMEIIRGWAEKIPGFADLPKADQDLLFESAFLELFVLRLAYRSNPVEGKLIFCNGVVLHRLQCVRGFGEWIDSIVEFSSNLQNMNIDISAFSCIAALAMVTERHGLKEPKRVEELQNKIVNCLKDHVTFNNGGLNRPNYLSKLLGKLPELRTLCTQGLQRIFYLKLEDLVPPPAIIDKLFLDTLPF
Chain of Hepatocyte nuclear factor 4-alpha (Homo sapiens) (P41235 whole entry, looked up, the tested form may be a part): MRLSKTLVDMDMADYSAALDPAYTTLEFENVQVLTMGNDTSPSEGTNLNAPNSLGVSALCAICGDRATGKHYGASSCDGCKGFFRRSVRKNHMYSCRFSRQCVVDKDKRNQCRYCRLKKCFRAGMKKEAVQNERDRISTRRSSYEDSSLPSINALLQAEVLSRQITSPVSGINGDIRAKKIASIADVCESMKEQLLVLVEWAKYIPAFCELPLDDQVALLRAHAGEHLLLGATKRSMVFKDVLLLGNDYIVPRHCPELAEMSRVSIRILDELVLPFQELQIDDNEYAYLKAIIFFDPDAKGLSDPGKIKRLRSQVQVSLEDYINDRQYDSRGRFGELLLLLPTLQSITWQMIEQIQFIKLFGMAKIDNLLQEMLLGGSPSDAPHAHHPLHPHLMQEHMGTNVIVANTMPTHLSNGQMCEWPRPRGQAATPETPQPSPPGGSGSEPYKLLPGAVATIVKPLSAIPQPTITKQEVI

Oc1ccc2c(c1)-c1ccccc1C2
active: [5] 37.9 µM | [6] 63.1 µM | [7] 2.77 µM | [8] 32.6 µM | [10] 0.791 µM | [11] 14.4 µM | [13] 23.3 µM
not listed: [16] | [17] | [18]
inactive: all other assays above

CC(C)CC(C)(O)C#CC(C)(O)CC(C)C (stereo unspecified)
not listed: [1] | [2] | [3] | [14] | [15] | [18]
inactive: all other assays above

CCOC(=O)c1ccc(C2CCC(NC[C@H](O)COc3ccc(O)c(NS(C)(=O)=O)c3)CC2)cc1 (stereo partly specified)
active: [2] 62.3 µM | [16] 55.5 µM | [6] 53.8 µM | [8] 49.2 µM | [9] 50 µM | [11] 31.2 µM | [12] 30.5 µM | [14] 54.8 µM
inactive: [3] | [4] | [5] | [7] | [10] | [13]

Cc1ccc(O)cc1
not listed: [1] | [3] | [14] | [15] | [18]
inactive: all other assays above

O=C(O)c1cccc(Oc2ccccc2)c1
not listed: [1] | [3] | [15] | [16] | [18]
inactive: all other assays above

CC(C)CCCCCCOC(=O)c1ccc(C(=O)OCCCCCCC(C)C)c(C(=O)OCCCCCCC(C)C)c1
not listed: [1] | [3] | [14] | [15] | [16] | [17] | [18]
inactive: all other assays above

CCOC(=O)COc1ccc2c(c1)CC(NCC(O)c1cccc(Cl)c1)CC2 (stereo unspecified)
active: [9] 49.8 µM | [10] 33 µM | [11] 28.5 µM | [12] 27.5 µM | [13] 34.3 µM | [14] 33 µM
not listed: [1] | [2]
inactive: all other assays above

CCn1nc(Cc2ccccc2)cc1C1CCN(C[C@H]2C[C@H](N(C)[C@@H](C(=O)O)C(C)C)C[C@@H]2c2cccc(F)c2)CC1
active: [17] 38.2 µM | [7] 51.5 µM | [9] 100 µM
not listed: [1] | [2] | [3] | [14] | [16] | [18]
inactive: all other assays above
